Bioassay records: PubChem, The Scripps Research Institute Molecular Screening Center
hgDAF12 agonist – H. glycines DAF-12 receptor agonists, primary screen, cell-based, luminescence, HEK293, GAL4 fusion, UAS-luciferase; actives 1.8% (n = 370,000); Nuclear hormone receptor DAF-12 (Heterodera glycines), GAL4 fusion; HEK293 GAL4-hgDAF12 UAS-luciferase reporter, agonist luminescence; normalized to butyrate control; AID 687014, 2013; activation, % at 6.8 µM;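 active means activation above a cutoff set at the mean of all screened compounds plus 3 SD, cut at about 10% in these data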
DAX1 inh-1 – DAX1 (NR0B1) inhibitors, primary screen, cell-based, HEK293, Gal4-DAX1, luciferase luminescence; HEK293 Gal4-DAX1 luciferase reporter; inhibition, % at 6.75 µM; actives 0.99% (n = 340,000); AID 504766, 2011;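 active means inhibition above the mean over all tested compounds plus 3 SD, cut at about 4.2% in these data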;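 further: inhibition shows as a rise in luminescence from relieved DAX1 repression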
Target sequence (P51843 207-470 limits assumed): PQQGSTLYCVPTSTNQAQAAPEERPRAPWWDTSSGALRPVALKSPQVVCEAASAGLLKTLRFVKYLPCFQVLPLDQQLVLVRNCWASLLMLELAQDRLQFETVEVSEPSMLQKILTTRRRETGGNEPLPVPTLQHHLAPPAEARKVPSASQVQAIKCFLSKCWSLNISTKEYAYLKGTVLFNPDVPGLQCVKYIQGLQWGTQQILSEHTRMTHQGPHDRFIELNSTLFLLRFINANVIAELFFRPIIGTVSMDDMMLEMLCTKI
ssDAF12 agonist – S. stercoralis DAF-12 nuclear receptor activators, primary screen, cell-based, luminescence, HEK293, GRIP1 co-expression, lit1-tk-luc. HEK293 ssDAF-12/GRIP1 lit1-tk-luc reporter; % of 3 µM dafachronic acid response. Nuclear hormone receptor DAF-12 (Strongyloides stercoralis). activation, % at 6.8 µM. actives 1% (n = 370,000);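 active means activation above the mean over all tested compounds plus 3 SD, cut at about 0.9% in these data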
hcDAF-12 act – H. contortus DAF-12 nuclear receptor activators, primary screen, cell-based, luminescence, HEK293, lit1-tk-luc reporter. activation, % at 6.8 µM. actives 1.4% (n = 370,000). HEK293 hcDAF-12 lit1-tk-luc reporter; 0% DMSO, 100% Δ7-dafachronic acid;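 active means activation above the mean of all tested compounds plus 3 SD, cut at about 5.5% in these data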
DAX1 inh-2 – DAX1 (NR0B1) inhibitors on StAR promoter, primary screen, cell-based, luminescence, SF-1 (NR5A1), full-length DAX-1; actives 1.1% (n = 370,000); inhibition, % at 6.8 µM; AID 652010, 2013; HEK293T StAR-luciferase reporter, SF-1/DAX-1 repression relief;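 active means inhibition above the mean over all tested compounds plus 3 SD, cut at about 3.6% in these data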;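 further: higher inhibition means more luminescence from relief of DAX-1 repression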
DAX1 inh confirm – DAX1 (NR0B1) inhibitors relieving SF-1 repression, confirmation, cell-based, luminescence, HEK293T, full-length DAX-1, SF-1 activated StAR promoter; shares compounds with DAX1 inh-2; HEK293T StAR-promoter luciferase reporter, SF-1/DAX-1 repression; inhibition, % at 6.8 µM; actives 87% (n = 2,400); AID 652134, 2013;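 active means inhibition above the average of every tested compound plus 3 SD, cut at about 3.8% in these data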
SF1 mutant ctr – StAR reporter signal changes without DAX1, counter-screen for DAX1 inhibitor project, cell-based, luminescence, AF-2 mutant SF-1, transactivation; shares compounds with DAX1 inh-2; HEK293 StAR-luciferase, SF-1 AF2 mutant; inhibition, % at 6.8 µM; actives 78% (n = 2,400);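 active means inhibition above the mean of all tested compounds plus 3 SD, cut at about 3% in these data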
Large screens that a line does not name were inactive (follow-up assays come after a bar, where shown). Shown are actives, neighbours in structure and some others; about 4.1% of the full set was active somewhere.

COC(=O)C1CN(Cc2cn(CCC3OCCO3)nn2)CCS(=O)(=O)N1Cc1ccc(F)cc1 (stereo unspecified)	none (no result: DAX1 inh-1)
Oc1ccc(C[C@H]2CNC(=S)N2CC2CCCN2C[C@H](Cc2ccccc2)N2C[C@H](Cc3ccc(O)cc3)N(CC3CCCCCC3)C2=S)cc1 (stereo partly specified)	DAX1 inh-2 4.9 | DAX1 inh confirm inactive | SF1 mutant ctr inactive
O=C(CCc1ccccc1)NNC(=O)c1ccccc1C(=O)O	none
Nc1[nH]c(C(=O)c2ccccc2)c(-c2ccc3ccccc3c2)c1C(=O)NCc1ccc(F)cc1	none (no result: DAX1 inh-1)
CN(C)c1ccc(C=C2C=Cc3ccccc32)cc1	hgDAF12 agonist 13, hcDAF-12 act 6.2, DAX1 inh-2 4.8 | DAX1 inh confirm 15 | SF1 mutant ctr 8.0
CC1CCc2sc(C(=O)NC(C)C3CCCO3)cc2C1 (stereo unspecified)	DAX1 inh-2 5.3 | DAX1 inh confirm 4.3 | SF1 mutant ctr inactive
O=C(NC1CCCCN(Cc2cccc(Cl)c2)C1=O)c1ccc(Cl)cc1Cl (stereo unspecified)	none (no result: DAX1 inh-1)
COc1cc(OC)c2c(-c3cccc(-c4ccc(NC(C)=O)cc4)c3)cc(=O)oc2c1	DAX1 inh-2 4.8 | DAX1 inh confirm 6.3 | SF1 mutant ctr inactive
CC(C)Sc1nnc(NC(=O)c2ccc3c(c2)OCO3)s1	DAX1 inh-2 5.3 | DAX1 inh confirm 7.7 | SF1 mutant ctr 4.4
COc1cccc(N2CCN(C(=O)CSc3nc4ncccc4[nH]3)CC2)c1	none (no result: DAX1 inh-1)
O=C(CCS(=O)(=O)c1ccccc1)NC1CCCCC1	DAX1 inh-2 4.7 | DAX1 inh confirm 5.8 | SF1 mutant ctr 4.0
Cc1ccc(C(=O)Nc2ncc([N+](=O)[O-])s2)cc1	none
CCOC(=O)N1CCN(C(=O)c2cc(COc3c(F)cccc3F)on2)CC1	hgDAF12 agonist 11.5, DAX1 inh-2 7.8 | DAX1 inh confirm 8.9 | SF1 mutant ctr 5.7
CC(=O)Nc1ccc(NC(=O)c2ccc([N+](=O)[O-])cc2Cl)cc1	none
CC(C)(C)c1cc(NC(=O)c2cccs2)no1	hgDAF12 agonist 11.0, DAX1 inh-2 11.3 | DAX1 inh confirm 12.4 | SF1 mutant ctr 7.2
Cc1ccc(C(=O)OCc2cc(=O)n3c(C)csc3n2)s1	DAX1 inh-2 4.8 | DAX1 inh confirm inactive | SF1 mutant ctr inactive
COC(=O)[C@]12CCCCC=C1N(Cc1ccc(OC)cc1)C(=O)[C@@H]2CC(=O)N1CCN(C(=O)c2ccco2)CC1	none (no result: DAX1 inh-1)
COc1ccc(/C(N)=N/OC(=O)c2cccs2)cc1OC	DAX1 inh-2 8.3 | DAX1 inh confirm 6.2 | SF1 mutant ctr 6.1
CC(Cc1ccccc1)NC(=O)/C=C/c1ccc([N+](=O)[O-])cc1 (stereo unspecified)	none
Cc1nc2ccc(S(=O)(=O)NCC(=O)NCc3cccs3)cc2s1	none (no result: DAX1 inh-1)
COc1ccc(OC)c(-c2nnc3n2N=C(c2ccc(OC)c(OC4CCOC4)c2)CS3)c1 (stereo unspecified)	DAX1 inh-2 4.9 | DAX1 inh confirm 19.4 | SF1 mutant ctr inactive
C/C(=N\NC(=O)c1ccoc1C)c1ccc(Br)s1	DAX1 inh-2 5.8 | DAX1 inh confirm inactive | SF1 mutant ctr inactive
COc1ccc(S(=O)(=O)N2CCN(C(=O)CN3C(=O)NC(C)(c4ccc5ccccc5c4)C3=O)CC2)cc1 (stereo unspecified)	none
CCOc1ccc(CCN2C(=S)N([C@@H](CC(C)C)CN3CCCC3CN3C(=S)NC[C@@H]3CC(C)C)C[C@@H]2Cc2ccccc2)cc1 (stereo partly specified)	DAX1 inh-2 4.8 | DAX1 inh confirm inactive | SF1 mutant ctr inactive
CC(=O)c1c(C)[nH]c(C(=O)Nc2ccc(C)c(S(=O)(=O)N(C)C)c2)c1C	hgDAF12 agonist 10.5, ssDAF12 agonist 1.0, DAX1 inh-2 13.1 | DAX1 inh confirm 14.7 | SF1 mutant ctr 6.7
C=CCN(C)CC#Cc1ccc(OC)cc1	none (no result: DAX1 inh-1)
Cc1cccc2c1-c1sc(C(=O)N3CCCCC3)cc1CO2	DAX1 inh-2 5.3 | DAX1 inh confirm 9.6 | SF1 mutant ctr 5.7
O=C(Nc1ncc(Cc2ccccc2)s1)C1CCCO1 (stereo unspecified)	hgDAF12 agonist 12.5, DAX1 inh-2 8.3 | DAX1 inh confirm 10.9 | SF1 mutant ctr 4.8
Cc1ccc(C(=O)Nc2ccc(Cl)cc2C)c(Cl)c1	hgDAF12 agonist 12.2, DAX1 inh-2 6.7 | DAX1 inh confirm 7.2 | SF1 mutant ctr 5.4
CCOc1cccc(/C=N\NC(=O)c2cnccn2)c1O	none (no result: DAX1 inh-1)
O=C(O)c1cc(N/N=C/c2ccc3c(c2)OCO3)ccc1Cl	hcDAF-12 act 6.0, DAX1 inh-2 6.7 | DAX1 inh confirm 6.3 | SF1 mutant ctr 3.1
COC(=O)CSc1nc(-c2cccs2)ccc1C#N	hgDAF12 agonist 11.9, ssDAF12 agonist 1.8, hcDAF-12 act 6.5, DAX1 inh-2 5.9 | DAX1 inh confirm 9.9 | SF1 mutant ctr 8.2
CC(C)(C)N1Cc2nnn(Cc3ccccc3)c2-c2ccccc2S1(=O)=O	none (no result: DAX1 inh-1)
CCC(c1nnnn1-c1ccc2c(c1)OCCO2)N1CCN(CC)CC1 (stereo unspecified)	DAX1 inh-2 5.4 (no result: DAX1 inh-1) | DAX1 inh confirm inactive | SF1 mutant ctr inactive
Cc1cc(C)n(-c2nc3ccccc3nc2Nc2ccc3[nH]c(=O)[nH]c3c2)n1	none
CCCCCCCCN1C(=O)[C@@H](CC(=O)N2CCCC2)C[C@@]2(C(=O)OC)C1=C[C@H](COCc1ccccc1)O[C@@H]2C	none (no result: DAX1 inh-1)
O=C(N/N=C/c1cccc(Br)c1)C1CC(=O)N(c2ccccc2)C1 (stereo unspecified)	none
CSc1nc2ccc(NC(=O)c3ccc(F)c(F)c3)cc2s1	none
Cc1ccc(CNS(=O)(=O)c2cc3c(cc2C)N(C)CCO3)cc1	none
Clc1cc(Cl)cc(CNC2CCC23CCCCC3)c1 (stereo unspecified)	none (no result: DAX1 inh-1, DAX1 inh-2)
Cc1cccc(NC(=O)NC2CCCCCCC2)c1	DAX1 inh-2 5.7 | DAX1 inh confirm 4.9 | SF1 mutant ctr 3.6
Nc1[nH]c(C(=O)c2ccc(Br)cc2)c(-c2ccc(Br)cc2)c1C(=O)NCc1cccc2ccccc12	none (no result: DAX1 inh-1)
O=C(O)c1cc(/C=C/c2ccc(N3CCOCC3)cc2)nc2ccccc12	DAX1 inh-2 5.5 | DAX1 inh confirm 7.2 | SF1 mutant ctr inactive
